Cycloheximide cs – counter-screen hit for Shiga toxin inhibitors, cycloheximide. cell reporter, cycloheximide protein synthesis inhibition counterscreen. max response, %. 300,000 tested, 12% active. AID 2314; in the data active means max response mostly above about 13%, no sharp cut-off; inactive means mostly below about 14%; further: read at 38.3 µM for the half of the compounds with a filed dose
Shiga inhibitor – Shiga toxin inhibition; inhibition, % at 38.7 µM; Vero cells, Shiga toxin protein synthesis inhibition reporter; 290,000 tested, 9.2% active; AID 2315; in the data active means inhibition mostly above about 28%, no sharp cut-off; inactive means mostly below about 43%
Pf growth 48h – inhibits P. falciparum growth in the first generation, 48 h | P. falciparum luciferase growth in erythrocytes, 48 h | 310,000 tested, 5.9% active | Potency, µM (top dose mostly 28.7 µM), actives largely listed as inhibitors
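Read-out is firefly luciferase luminescence from an integrated reporter in P. falciparum, so falling signal marks reduced parasite growth. Infected erythrocytes were at 2% hematocrit and 0.1% parasitemia (final) in Albumax-supplemented RPMI 1640.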
Pf growth 96h – inhibits malaria parasite growth, 96 h | P. falciparum luciferase reporter growth, 96 h | Potency, µM (series often up to 28.7 µM), most hits filed as inhibitors | 320,000 tested, 6.9% active | AID 504834
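Infected RBCs, 2% Hct / 0.05% parasitemia final; luciferase-reporter P. falciparum; cpd 96 h, 37 C, 5% CO2; luciferase detection reagent; luminescence.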
Large screens that a line does not name were inactive. Rows were chosen to be rich in hits. Some 21% of all compounds tested hit in one or more screens of this group. Unless noted, the call rests on the fitted dose curve; in most records, active means well fitted inhibition curve with a large enough effect; inconclusive means small, poorly fitted or top-dose-only effect, or another doubt; inactive means no such curve, though single readings can be large or run the other way.

CC(C)c1ccc(NC2CCCN(C(=O)c3ccco3)C2)cc1 (stereo not drawn)	Cycloheximide cs 13.3
O=C1CC(c2ccsc2)Sc2ccccc2N1 (stereo not drawn)	none
O=C(CSc1nnc(NC(=O)C2CC2)s1)NCc1ccccc1	none
c1ccc(-n2nnnc2Cc2nnnn2-c2ccccc2)cc1	Pf growth 48h inconclusive
CCCCCCOC(=O)c1ccc(OC(=O)c2cccnc2)cc1	Cycloheximide cs 32, Shiga inhibitor 58 (no result: Pf growth 48h)
O=C(N/N=C/c1ccc2c(c1)OCO2)c1ccc2c(c1)OCCO2	Cycloheximide cs 55, Shiga inhibitor 64
COc1ccc(C(=O)OCCCOC(=O)c2ccc(OC)cc2OC)c(OC)c1	none
O=C(CCCNC(=O)/C(=C\c1ccc(F)cc1)NC(=O)c1ccccc1)OCc1ccccc1	none
CCOC(=O)N1CCN(C(=O)C2CCN(C(=O)c3ccc(C(C)(C)C)cc3)CC2)CC1	Pf growth 48h 9.28µM
COc1ccc(Nc2nnc(SCC(=O)N3CC(=O)Nc4ccccc43)s2)cc1	Pf growth 48h inconclusive, Pf growth 96h 2.33µM
C=C1CCN([C@@H](C)C(=O)NCc2ccc(Cl)cc2)S(=O)(=O)c2ccccc21	Pf growth 48h inconclusive, Pf growth 96h inconclusive
Cc1sc2ncnc(N3CCC(C(=O)Nc4ccccc4C(C)(C)C)CC3)c2c1C	Pf growth 48h 11.7µM, Pf growth 96h inconclusive (no result: Cycloheximide cs, Shiga inhibitor)
CCOC(=O)N1CCN(S(=O)(=O)c2ccc(F)c(C(=O)Nc3ccc(C)c(Cl)c3)c2)CC1	Pf growth 48h 13.1µM
COc1ccc(Nc2nc3ccccc3n3nnnc23)cc1	none (no result: Pf growth 48h)
CNC(=O)c1c(Br)cnn1-c1ccc(C)cc1	Cycloheximide cs 35.0, Shiga inhibitor 42.5
CC1CCCCN1C(=O)C(=O)c1cn(CC(=O)N2CCCCCC2)c2ccccc12 (stereo not drawn)	Pf growth 48h inconclusive, Pf growth 96h 13µM
Cc1ccc(Nc2nc3ccccc3n3nnnc23)cc1	Cycloheximide cs 25.6, Shiga inhibitor 71.5
CCOc1ccc2nc(-c3ccccc3)[nH]c2c1	Cycloheximide cs 35.5, Shiga inhibitor 70.9
Cc1cccc(C)c1NC(=S)N(CCN(C)C)Cc1cccs1	Pf growth 96h inconclusive
COc1ccc(N(C(=O)/C=C/C(=O)Nc2cc(C)on2)C(C(=O)NC2CCCC2)c2ccccc2C)cc1 (stereo not drawn)	Pf growth 48h 9.28µM
Cc1cc(Nc2n[nH]c(N)c2C#N)ccc1F	none
COc1ccc(Nc2nnc(SCC(=O)NC(=O)Nc3ccc4c(c3)OCCO4)s2)cc1	Cycloheximide cs 14.9
COc1ccc(Cn2c(C(C)C)nc3sc4ccccc4c(=O)c3c2=O)cc1	Pf growth 48h inconclusive, Pf growth 96h inconclusive
CCn1c(C)cc2c(c1=O)C(c1ccccc1)C(C(=O)OC)=C(N)O2 (stereo not drawn)	none
CN1CCN(C(c2ccccc2)c2ccccc2)CC1	Pf growth 48h inconclusive (no result: Cycloheximide cs, Shiga inhibitor)
CC1CCCCC1NC(=O)Cc1ccc(S(=O)(=O)N2CCOCC2)s1 (stereo not drawn)	Pf growth 48h inconclusive, Pf growth 96h 11.7µM (no result: Cycloheximide cs, Shiga inhibitor)
CC1CCCCN1C(=O)C(=O)c1cn(CC(=O)N2CCCC2)c2ccccc12 (stereo not drawn)	Pf growth 96h inconclusive
COc1ccc2cc(-c3ccccc3)ncc2c1	Cycloheximide cs 42.2, Shiga inhibitor 84.6
CCOC(=O)Cn1c(=O)oc2cc(S(=O)(=O)NCc3cccs3)ccc21	Pf growth 96h 13.1µM (no result: Pf growth 48h)
Fc1ccc(CSc2nc3ncc(Br)cc3[nH]2)cc1	Pf growth 96h 9.28µM (no result: Pf growth 48h)
CCOC(=O)c1c(NC(=O)c2cc(C)oc2C)sc(C(=O)Nc2ccc(Cl)cc2)c1C	Cycloheximide cs 24, Pf growth 48h inconclusive, Pf growth 96h inconclusive
CC(=O)c1cn(-c2ccc(Cl)cc2)c(=O)[nH]c1=O	Pf growth 96h inconclusive
CCCCCCOc1ccc(/C=N/NC(=O)C2CC2)cc1	Pf growth 48h inconclusive
O=C(CCNc1n[nH]c(=O)[nH]c1=O)N/N=C/c1ccc(C(F)(F)F)cc1	none
O=C(c1ccccc1)c1ccc2nc[nH]c2c1	none (no result: Pf growth 96h)
